Assay results published in the supplement of paper PMC9446081.
± gives the standard deviation of the averaged measurements.

How the values were obtained:
Assay in all cases: relative enzymatic activity vs untreated control (fraction); higher = less inhibition
Settings in all cases: 100 µM; incubation time: 2 h at 37 C
DNA gyrase = system: DNA gyrase
Experimental: (§1)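 In vitro enzymatic inhibition assays (ProFoldin kits) for 12 purified essential E. coli enzymes or complexes, each treated with 218 active antibacterial compounds at 100 µM for 2 h at 37°C. Read-outs were fluorescence or absorbance (phosphate detection, dye binding), converted to activity via standard curves and expressed relative to untreated DMSO controls.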

DNA helicase = DNA helicase (UniProt P0ACB1)
Experimental: as §1

DNA ligase = DNA ligase (UniProt B1XA82)
Experimental: as §1

DNA polymerase = DNA polymerase (UniProt P10443)
Experimental: as §1

DNA primase = DNA primase (UniProt P0ABS7)
Experimental: as §1

GlmU = GlmU (UniProt A7ZTU1)
Experimental: as §1

Guanlyate kinase = Guanlyate kinase (UniProt Q0TBG1)
Experimental: as §1

MurA = MurA (UniProt Q3YX52)
Experimental: as §1

MurD = target: T1, MurD (UniProt P14900)
T1 sequence (whole entry): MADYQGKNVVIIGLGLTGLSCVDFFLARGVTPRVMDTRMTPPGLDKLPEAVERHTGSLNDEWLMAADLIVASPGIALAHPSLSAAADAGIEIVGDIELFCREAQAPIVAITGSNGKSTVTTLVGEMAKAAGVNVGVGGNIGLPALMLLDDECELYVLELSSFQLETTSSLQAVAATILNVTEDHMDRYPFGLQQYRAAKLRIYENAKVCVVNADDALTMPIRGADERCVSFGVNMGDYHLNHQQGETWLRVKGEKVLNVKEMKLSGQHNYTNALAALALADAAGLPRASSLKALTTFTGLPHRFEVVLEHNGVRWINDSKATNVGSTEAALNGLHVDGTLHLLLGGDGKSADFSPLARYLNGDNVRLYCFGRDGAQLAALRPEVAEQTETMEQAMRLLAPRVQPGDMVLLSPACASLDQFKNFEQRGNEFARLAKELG
Experimental: as §1

MurF = target: T2, MurF (UniProt P11880)
T2 sequence (whole entry): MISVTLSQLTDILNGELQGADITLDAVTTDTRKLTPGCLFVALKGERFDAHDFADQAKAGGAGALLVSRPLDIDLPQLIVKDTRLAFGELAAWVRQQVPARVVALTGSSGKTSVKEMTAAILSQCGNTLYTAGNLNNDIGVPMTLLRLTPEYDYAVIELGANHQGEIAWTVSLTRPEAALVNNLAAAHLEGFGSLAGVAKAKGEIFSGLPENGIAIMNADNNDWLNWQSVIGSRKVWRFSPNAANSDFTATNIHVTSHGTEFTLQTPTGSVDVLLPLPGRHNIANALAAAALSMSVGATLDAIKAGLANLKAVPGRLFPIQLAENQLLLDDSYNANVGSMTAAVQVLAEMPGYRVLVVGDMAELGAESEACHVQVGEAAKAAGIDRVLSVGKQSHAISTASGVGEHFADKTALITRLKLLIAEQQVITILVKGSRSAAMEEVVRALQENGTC
Experimental: as §1

RNA polymerase = system: RNA polymerase
Experimental: as §1

DNA helicase, sequence (P0ACB1 whole entry): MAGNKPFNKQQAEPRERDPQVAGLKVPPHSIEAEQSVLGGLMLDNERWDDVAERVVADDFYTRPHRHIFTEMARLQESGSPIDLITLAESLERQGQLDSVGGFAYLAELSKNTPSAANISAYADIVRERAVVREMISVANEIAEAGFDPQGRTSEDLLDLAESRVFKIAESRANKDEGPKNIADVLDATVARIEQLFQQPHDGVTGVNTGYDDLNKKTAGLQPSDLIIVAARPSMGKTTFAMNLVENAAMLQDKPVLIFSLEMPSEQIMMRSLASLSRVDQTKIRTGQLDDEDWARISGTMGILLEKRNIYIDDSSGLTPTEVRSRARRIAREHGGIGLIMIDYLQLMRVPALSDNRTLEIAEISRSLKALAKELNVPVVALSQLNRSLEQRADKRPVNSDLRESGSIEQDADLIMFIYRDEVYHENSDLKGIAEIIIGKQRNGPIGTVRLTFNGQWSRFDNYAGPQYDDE
DNA ligase, sequence (B1XA82 whole entry): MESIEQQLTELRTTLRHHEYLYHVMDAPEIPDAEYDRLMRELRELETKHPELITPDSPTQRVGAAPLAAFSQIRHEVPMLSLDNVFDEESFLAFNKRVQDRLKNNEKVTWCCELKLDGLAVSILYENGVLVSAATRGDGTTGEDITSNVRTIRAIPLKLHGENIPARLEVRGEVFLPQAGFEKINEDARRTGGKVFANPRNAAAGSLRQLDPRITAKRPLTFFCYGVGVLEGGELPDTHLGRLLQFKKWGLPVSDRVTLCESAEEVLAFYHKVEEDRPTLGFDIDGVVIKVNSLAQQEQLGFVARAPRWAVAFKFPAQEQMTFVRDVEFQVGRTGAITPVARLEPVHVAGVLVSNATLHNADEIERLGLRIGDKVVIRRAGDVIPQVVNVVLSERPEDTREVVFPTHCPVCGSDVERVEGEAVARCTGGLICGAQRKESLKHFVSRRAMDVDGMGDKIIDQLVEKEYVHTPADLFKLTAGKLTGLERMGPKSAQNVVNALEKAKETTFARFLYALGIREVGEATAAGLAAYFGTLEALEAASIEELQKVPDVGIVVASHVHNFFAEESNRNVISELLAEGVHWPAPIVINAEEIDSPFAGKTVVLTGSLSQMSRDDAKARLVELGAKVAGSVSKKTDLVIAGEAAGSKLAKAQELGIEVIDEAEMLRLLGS
DNA primase, sequence (P0ABS7 whole entry): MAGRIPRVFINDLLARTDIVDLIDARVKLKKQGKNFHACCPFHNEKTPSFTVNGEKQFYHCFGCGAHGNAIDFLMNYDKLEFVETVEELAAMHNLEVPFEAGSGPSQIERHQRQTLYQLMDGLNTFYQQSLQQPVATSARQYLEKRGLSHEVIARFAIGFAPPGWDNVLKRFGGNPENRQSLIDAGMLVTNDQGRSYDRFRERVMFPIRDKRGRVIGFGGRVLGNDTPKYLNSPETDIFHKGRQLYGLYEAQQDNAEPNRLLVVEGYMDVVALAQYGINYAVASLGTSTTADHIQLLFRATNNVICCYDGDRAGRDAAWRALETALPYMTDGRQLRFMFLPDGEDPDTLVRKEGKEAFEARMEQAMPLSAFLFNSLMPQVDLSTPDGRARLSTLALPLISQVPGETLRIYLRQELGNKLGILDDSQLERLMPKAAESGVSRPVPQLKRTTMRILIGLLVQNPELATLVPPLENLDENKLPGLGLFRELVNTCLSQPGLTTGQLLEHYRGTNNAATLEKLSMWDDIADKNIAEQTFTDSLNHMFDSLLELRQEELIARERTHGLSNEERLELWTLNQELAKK
MurA, sequence (Q3YX52 whole entry): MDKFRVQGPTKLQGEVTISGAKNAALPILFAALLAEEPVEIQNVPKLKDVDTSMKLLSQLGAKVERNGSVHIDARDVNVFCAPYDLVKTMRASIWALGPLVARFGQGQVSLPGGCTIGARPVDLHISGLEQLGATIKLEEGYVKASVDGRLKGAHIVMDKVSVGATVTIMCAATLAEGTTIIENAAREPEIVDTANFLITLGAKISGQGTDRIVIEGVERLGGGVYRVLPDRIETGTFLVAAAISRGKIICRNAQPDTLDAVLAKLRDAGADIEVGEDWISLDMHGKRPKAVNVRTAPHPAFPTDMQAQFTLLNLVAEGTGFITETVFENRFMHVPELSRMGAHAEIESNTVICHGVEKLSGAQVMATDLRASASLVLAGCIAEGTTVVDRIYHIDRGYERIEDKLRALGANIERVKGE
Guanlyate kinase, sequence (Q0TBG1 whole entry): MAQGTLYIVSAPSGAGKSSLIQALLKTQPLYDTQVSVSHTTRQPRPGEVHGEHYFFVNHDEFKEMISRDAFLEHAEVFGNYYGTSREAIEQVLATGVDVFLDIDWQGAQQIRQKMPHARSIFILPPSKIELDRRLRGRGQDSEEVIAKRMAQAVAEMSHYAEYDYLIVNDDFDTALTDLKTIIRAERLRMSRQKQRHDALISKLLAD
GlmU, sequence (A7ZTU1 whole entry, looked up): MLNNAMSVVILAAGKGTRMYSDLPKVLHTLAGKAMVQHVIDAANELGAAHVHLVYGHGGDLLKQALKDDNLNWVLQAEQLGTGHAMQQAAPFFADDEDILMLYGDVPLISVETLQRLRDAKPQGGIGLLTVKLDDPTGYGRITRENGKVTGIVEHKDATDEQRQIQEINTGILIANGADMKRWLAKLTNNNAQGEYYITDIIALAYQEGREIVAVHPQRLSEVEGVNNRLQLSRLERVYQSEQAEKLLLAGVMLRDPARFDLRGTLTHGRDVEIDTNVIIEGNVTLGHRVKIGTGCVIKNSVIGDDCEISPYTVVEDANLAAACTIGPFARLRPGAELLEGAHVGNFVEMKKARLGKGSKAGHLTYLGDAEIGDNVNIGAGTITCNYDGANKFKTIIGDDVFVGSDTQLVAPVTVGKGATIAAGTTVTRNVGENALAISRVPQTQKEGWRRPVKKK
DNA polymerase, sequence (P10443 whole entry): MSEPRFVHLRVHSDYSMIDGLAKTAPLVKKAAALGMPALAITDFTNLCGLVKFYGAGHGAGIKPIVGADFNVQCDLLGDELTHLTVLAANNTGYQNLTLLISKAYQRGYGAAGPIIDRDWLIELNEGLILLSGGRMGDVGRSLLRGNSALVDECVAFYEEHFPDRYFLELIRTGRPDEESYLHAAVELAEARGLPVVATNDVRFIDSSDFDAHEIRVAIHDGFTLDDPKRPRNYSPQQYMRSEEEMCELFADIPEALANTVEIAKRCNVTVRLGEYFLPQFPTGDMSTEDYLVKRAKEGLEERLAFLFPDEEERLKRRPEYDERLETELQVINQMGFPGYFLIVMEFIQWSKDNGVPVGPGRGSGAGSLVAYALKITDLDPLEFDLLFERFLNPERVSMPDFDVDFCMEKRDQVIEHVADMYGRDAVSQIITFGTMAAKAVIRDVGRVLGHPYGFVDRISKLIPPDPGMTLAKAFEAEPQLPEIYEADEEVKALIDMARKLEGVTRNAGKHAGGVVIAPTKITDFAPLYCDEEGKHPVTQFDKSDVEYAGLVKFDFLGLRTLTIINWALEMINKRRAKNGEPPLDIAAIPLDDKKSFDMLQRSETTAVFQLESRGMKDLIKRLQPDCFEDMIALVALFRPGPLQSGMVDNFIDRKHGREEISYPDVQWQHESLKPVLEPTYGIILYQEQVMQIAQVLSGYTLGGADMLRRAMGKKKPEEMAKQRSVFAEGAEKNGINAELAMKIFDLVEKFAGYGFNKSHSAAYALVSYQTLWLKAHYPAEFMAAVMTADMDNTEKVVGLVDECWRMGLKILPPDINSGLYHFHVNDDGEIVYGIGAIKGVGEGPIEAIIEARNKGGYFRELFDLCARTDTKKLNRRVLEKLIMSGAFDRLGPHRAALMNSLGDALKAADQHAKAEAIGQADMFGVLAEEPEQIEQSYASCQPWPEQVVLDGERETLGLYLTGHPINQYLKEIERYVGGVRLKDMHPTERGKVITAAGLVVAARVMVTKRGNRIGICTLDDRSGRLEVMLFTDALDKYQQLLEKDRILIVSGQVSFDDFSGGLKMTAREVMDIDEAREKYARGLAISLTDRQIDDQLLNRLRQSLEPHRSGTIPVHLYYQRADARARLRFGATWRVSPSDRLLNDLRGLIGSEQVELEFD

Structure (SMILES) | relative enzymatic activity (DNA gyrase) | relative enzymatic activity (DNA helicase) | relative enzymatic activity (DNA ligase) | relative enzymatic activity (DNA polymerase) | relative enzymatic activity (DNA primase) | relative enzymatic activity (GlmU) | relative enzymatic activity (Guanlyate kinase) | relative enzymatic activity (MurA) | relative enzymatic activity (MurD) | relative enzymatic activity (MurF) | relative enzymatic activity (RNA polymerase)
CCn1cc(C(=O)O)c(=O)c2cc(F)c(N3CCN(C)CC3)cc21.CS(=O)(=O)O | 0.0308 ± 0.043 | 0.573 ± 0.14 | 1.16 ± 0.29 | 1.27 ± 0.33 | 0.843 ± 0.025 | 0.944 ± 0.037 | 0.919 ± 0.11 | 0.696 ± 0.11 | 0.589 ± 0.41 | 1.109 ± 0.0024 | 0.862 ± 0.089
CN(C)c1ccc(O)c2c1C[C@H]1C[C@H]3[C@H](N(C)C)C(=O)[C@@H](C(N)=O)C(=O)[C@@]3(O)C(=O)[C@H]1C2=O | 0.636 ± 0.27 | 0.47 ± 0.11 | 0.8372 ± 0.0039 | 0.973 ± 0.03 | 0.776 ± 0.056 | 1.03 ± 0.019 | 0.692 ± 0.016 | 0.306 ± 0.14 | 0.607 ± 0.43 | 0.981 ± 0.18 | 0.686 ± 0.011
CN[C@H]1CN(c2ccc3c(=O)c(C(=O)O)cn(-c4nccs4)c3n2)C[C@@H]1OC | 0.253 ± 0.27 | 0.18 ± 0.16 | 0.706 ± 0.08 | 0.641 ± 0.27 | 0.622 ± 0.13 | 1 ± 0.039 | 0.851 ± 0.064 | 0.603 ± 0.14 | 0.58 ± 0.36 | 0.955 ± 0.21 | 0.769 ± 0.11
CC[C@@H]1OC(=O)[C@H](C)[C@@H](O[C@H]2C[C@@](C)(OC)[C@@H](O)[C@H](C)O2)[C@H](C)[C@@H](O[C@@H]2O[C@H](C)C[C@H](N(C)C)[C@H]2O)[C@](C)(O)C[C@@H](C)/C(=N\OCOCCOC)[C@H](C)[C@@H](O)[C@]1(C)O | 0.682 ± 0.5 | 0.568 ± 0.081 | 0.8031 ± 0.0034 | 0.48 ± 0.67 | 0.8559 ± 0.0026 | 0.895 ± 0.076 | 0.922 ± 0.026 | 0.852 ± 0.19 | 0.583 ± 0.4 | 1.12 ± 0.015 | 0.884 ± 0.17
Cc1c(N)nc([C@H](CC(N)=O)NC[C@H](N)C(N)=O)nc1C(=O)N[C@H](C(=O)N[C@H](C)[C@@H](O)[C@H](C)C(=O)N[C@H](C(=O)NCCc1nc(-c2nc(C(=O)NCCCNCCCCN)cs2)cs1)[C@@H](C)O)[C@@H](O[C@@H]1O[C@@H](CO)[C@@H](O)[C@H](O)[C@@H]1O[C@@H]1O[C@H](CO)[C@@H](O)[C@H](OC(N)=O)[C@@H]1O)c1c[nH]cn1 | 0.0474 ± 0.067 | 0.732 ± 0.39 | 0.811 ± 0.15 | 0.308 ± 0.022 | 0.762 ± 0.041 | 0.988 ± 0.023 | 0.871 ± 0.084 | 0.872 ± 0.13 | 0.622 ± 0.4 | 0.281 ± 0.39 | 0.75 ± 0.034
Cc1cc(O)c(C(=O)NC(C(=O)NC2C(=O)N3C(C(=O)O)=C(CSc4nnnn4C)CSC23)c2ccc(O)cc2)cn1 (stereo not given) | 0.926 ± 0.39 | 0.805 ± 0.39 | 1.22 ± 0.41 | 1.34 ± 0.42 | 0.891 ± 0.028 | 0.962 ± 0.018 | 0.925 ± 0.044 | 0.346 ± 0.0056 | 0.601 ± 0.41 | 0.945 ± 0.24 | 0.862 ± 0.071
Cc1scc2c1N(C(=O)CN1CCN(C)CC1)c1ccccc1NC2=O.Cl | 0.878 ± 0.31 | 0.526 ± 0.058 | 1.12 ± 0.35 | 1.17 ± 0.21 | 0.65 ± 0.14 | 1.1 ± 0.12 | 0.9435 ± 0.0079 | 0.703 ± 0.12 | 0.608 ± 0.41 | 0.931 ± 0.16 | 0.841 ± 0.091
COC1C=COC2(C)Oc3c(C)c(O)c4c(O)c(c(C=NN5CCN(C)CC5)c(O)c4c3C2=O)NC(=O)C(C)=CC=CC(C)C(O)C(C)C(O)C(C)C(OC(C)=O)C1C (stereo not given) | 0.468 ± 0.18 | 0.717 ± 0.33 | 0.8414 ± 0.0057 | 0.862 ± 0.32 | 0.507 ± 0.0061 | 0.288 ± 0.02 | 0.399 ± 0.0045 | 0.0919 ± 0.015 | 0.175 ± 0.081 | 0.464 ± 0.051 | 0.0875 ± 0.0034
NC[C@H]1O[C@H](O[C@H]2[C@H](O)[C@@H](O[C@H]3O[C@H](CO)[C@@H](O)[C@H](N)[C@H]3O)[C@H](N)C[C@@H]2N)[C@H](N)C[C@@H]1O | 0.902 ± 0.18 | 0.378 ± 0.22 | 0.91 ± 0.034 | 1.19 ± 0.21 | 0.572 ± 0.14 | 1.02 ± 0.033 | 0.443 ± 0.1 | 0.747 ± 0.093 | 0.609 ± 0.42 | 0.956 ± 0.23 | 0.906 ± 0.048
O=C(NO)c1cn(-c2cccc(C(=O)N3CCC4(CC3)C(=O)NCN4c3ccccc3)c2)nn1 | ≤ 0 | 0.0673 ± 0.0027 | 0.205 ± 0.025 | 0.00452 ± 0.00034 | ≤ 0 | 0.656 ± 0.088 | ≤ 0 | 0.245 ± 0.072 | 0.36 ± 0.22 | 0.634 ± 0.13 | 0.00747 ± 0.0021
COc1cc2c(cc1OC)C(=O)C(CC1CCN(Cc3ccccc3)CC1)C2.Cl (stereo not given) | 0.363 ± 0.072 | 0.802 ± 0.32 | 1.19 ± 0.057 | 1.18 ± 0.28 | 0.713 ± 0.2 | 0.766 ± 0.067 | 0.892 ± 0.1 | 0.486 ± 0.059 | 0.456 ± 0.32 | 0.934 ± 0.17 | 0.85 ± 0.011
C/C(=C\C(=O)OCCCCCCCCC(=O)O)C[C@@H]1OC[C@H](C[C@@H]2O[C@H]2[C@@H](C)[C@H](C)O)[C@@H](O)[C@H]1O | 0.849 ± 0.24 | 0.52 ± 0.098 | 0.897 ± 0.013 | 0.512 ± 0.72 | 0.807 ± 0.031 | 0.999 ± 0.045 | 1.06 ± 0.087 | 0.688 ± 0.19 | 0.607 ± 0.43 | 1.17 ± 0.52 | 0.935 ± 0.11
O=C(O)c1cn(C2CC2)c2cc(N3CCC(O)(COc4ccc(N5C[C@H](CO)OC5=O)cc4F)CC3)c(F)cc2c1=O | 0.0421 ± 0.059 | 0.414 ± 0.095 | 0.9068 ± 0.0026 | 1.13 ± 0.22 | 0.851 ± 0.039 | 0.9967 ± 0.0077 | 0.905 ± 0.15 | 0.608 ± 0.25 | 0.583 ± 0.39 | 1.22 ± 0.022 | 0.8 ± 0.067
Cc1ccc(S(=O)(=O)O)cc1.NC1CCN(c2nc3c(cc2F)c(=O)c(C(=O)O)cn3-c2ccc(F)cc2F)C1.O (stereo not given) | 1.41 ± 0.49 | 0.509 ± 0.054 | 1.02 ± 0.043 | 1.15 ± 0.22 | 0.892 ± 0.035 | 0.991 ± 0.05 | 0.699 ± 0.11 | 0.644 ± 0.029 | 0.935 ± 0.86 | 1.01 ± 0.21 | 0.771 ± 0.031
CCn1cc(C(=O)O)c(=O)c2cc(F)c(N3CCNCC3)nc21 | 0.00427 ± 0.006 | 0.582 ± 0.19 | 1.03 ± 0.25 | 0.579 ± 0.52 | 0.684 ± 0.19 | 1 ± 0.017 | 0.761 ± 0.07 | 0.839 ± 0.13 | 0.573 ± 0.39 | 0.982 ± 0.23 | 0.833 ± 0.03
